Test results reported in PubChem BioAssay AID687020 (Broad Institute, 2013).
Out of some 1,400 compounds screened, about 100 (7.1%) were called active. The rule behind the calls is not given here. These entries were drawn from the full list. Potency and affinity values are given separately.

Test: viability loss in Vero cells – cell-based, plate reader, cherry-pick samples, cytotoxicity control, dose response (AID 687020);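 note: compounds incubated with cells for three days before luminescence read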
Details: series mostly up to 19.5 µM; activity change, negative = toxicity: at the top concentration

SMILES	activity change, negative = toxicity
CC(=O)Nc1cccc(/C(C)=N/NC(=O)c2cccc(S(=O)(=O)N3CCCC3)c2)c1	-0.142% (inactive)
CC(=O)Nc1cccc(C(=O)OCC(=O)Nc2ccc(Cl)cn2)c1	-16.6% (inactive)
O=C(C1CCOCC1)N1[C@H](CO)[C@@H](c2ccccc2)C12CN(Cc1cccnc1)C2	-1.45% [at 21 µM] (inactive)
COC(=O)Cc1ccc(OC2(C)CCN(Cc3csc4ccccc34)C2)cc1 (stereo not drawn)	-3.5% (inactive)
COc1ccc(Cc2nnc(NC(=O)c3ccccc3Cl)s2)cc1OC	7.56% (inactive)
COC(=O)CCc1cccc(CCC(=O)OC)c1	13% (inactive)
C[C@@H](NC(=O)C[C@@H]1CC[C@H]2[C@@H](COC[C@H](O)CN2C(=O)Nc2ccccc2)O1)c1ccccc1	-8.89% (inactive)
Cc1ccc(S(=O)(=O)NC(=O)C2(C)CCN2C(=O)c2ccc(C(F)(F)F)nc2C)cc1 (stereo not drawn)	1.35% (inactive)
Cc1ccc(-c2csc(NC(=O)c3ccc(S(=O)(=O)N4CCc5ccccc54)cc3)n2)cc1	-32.4% (inactive)
O=S(=O)(c1cnc(Cl)c(Cl)c1)N1CCc2ccccc21	-3.26% (inactive)
COc1ccc(CC(=O)OCC(=O)NCCNC(=O)COC(=O)Cc2ccc(OC)cc2)cc1	-7.45% (inactive)
COCCNC(=O)C[C@@H]1C[C@H]2c3cc(NC(=O)Nc4ccc(OC)cc4)ccc3O[C@H]2[C@@H](CO)O1	12.2% (inactive)
C[C@H](CCC(=O)O)[C@H]1CC[C@H]2[C@@H]3CC[C@@H]4C[C@H](O)CC[C@]4(C)[C@H]3C[C@H](O)[C@]12C	-10.8% (inactive)
CC(Oc1ccc(Cl)cc1Cl)C(=O)NCCCN1CCOCC1 (stereo not drawn)	-2.88% (inactive)
Cc1oc2c(C)c3oc(=O)c(CCC(=O)NCCN4CCOCC4)c(C)c3cc2c1C	5.6% (inactive)
O=C(NC1CCCCC1)N[C@H]1C=C[C@@H](CC(=O)N2CCOCC2)O[C@@H]1CO	-5.32% (inactive)
CN(CC(=O)Nc1ccccc1C(=O)NC1CC1)Cc1ccccc1F	-2.83% (inactive)
CCCCCC(=O)NC1CCCCN(C)C1=O (stereo not drawn)	2.66% (inactive)
CC(=O)NCCNc1nc(NCc2cccs2)nc2ccsc12	-8.23% (inactive)
COc1ccc(N2CCN(Cc3nc4c(c(=O)[nH]c(=O)n4C)n3Cc3cccc(Cl)c3)CC2)cc1	-14.8% (inactive)
NC(c1csc(NC(=O)Nc2cccc(Cl)c2)n1)C1CCCCC1 (stereo not drawn)	-6.54% (inactive)
Cc1ccc(Cn2cc(CN3CC(N(C)C)CS3(=O)=O)nn2)cc1 (stereo not drawn)	-29.8% (inactive)
CC(C)(C)OC(=O)NC(CC(=O)OCc1ccccc1)C(=O)O (stereo not drawn)	4.95% (inactive)
O=S(=O)(c1ccc(=S)[nH]c1)N1CCN(Cc2ccccc2)CC1	-9.4% (inactive)

SMILES	activity change, negative = toxicity
O=C(O)C(Cc1ccc(Cl)cc1)NS(=O)(=O)c1ccc(Cl)cc1 (stereo not drawn)	-12.4% (inactive)
O=C(O)C1C2C=CC(C2)C1C(=O)NCc1ccccc1 (stereo not drawn)	-11.6% (inactive)
O=C(Nc1cc(F)cc(F)c1)c1sc(Cl)nc1-c1ccccc1	-19.5% (inactive)
CCS(=O)(=O)N1CCC2(CC1)OCCN2S(=O)(=O)c1ccccc1	-6.28% (inactive)
NC(=O)C1CCN(C(=O)C2(NC(=O)Nc3cccc(F)c3)CCCCC2)CC1	9.22% (inactive)
CCCCN1C[C@H](Cc2ccccc2)[C@@H](CC(=O)NCc2ccc(OC)cc2)C1=O	-17.5% (inactive)
COc1ccc(CNC(=O)C[C@H]2C(=O)N(Cc3ccccc3)C[C@@H]2Cc2ccccc2)cc1	-16.9% (inactive)
CCCCn1nc(C(=O)Nc2ccc3c(c2)OCO3)c2ccccc2c1=O	-14.3% (inactive)
CO[C@@H]1CN(C)C(=O)c2ccc(NS(=O)(=O)c3cccc(F)c3)cc2OC[C@@H](C)N(C(=O)Cc2cccnc2)C[C@H]1C	-6.46% [at 18 µM] (inactive)
COc1ccc(-c2csc(C(C)(O)c3ccc(F)c(F)c3)n2)cc1OC (stereo not drawn)	4.66% (inactive)
COc1cc(NC(=O)c2nccn2C)cc(C(=O)Nc2cccc(C(F)(F)F)c2)c1	-11.7% (inactive)
COc1ccc(NC(=O)CN2CCc3ccccc3C2)cc1S(=O)(=O)N1CCOCC1	-4.47% (inactive)
COc1ccc(CCC(=O)Nc2cc(S(=O)(=O)N3CCOCC3)ccc2OC(C)C)cc1	-8.21% (inactive)
CCCNC(=O)N1CC2(C1)CN(Cc1cccc(F)c1)[C@@H](CO)c1[nH]c3cc(OC)ccc3c12	1.05% (inactive)
C[C@@H](NC(=O)[C@@H]1[C@@H](CO)[C@@H]2Cn3c(cccc3=O)[C@@H]2N1CC1CCCC1)c1ccccc1	-15.9% (inactive)
CC(Oc1ccc2ccc(=O)oc2c1)C(=O)NC(Cc1c[nH]c2ccc(O)cc12)C(=O)O (stereo not drawn)	-5.7% (inactive)
O=C(N[C@@H]1CC[C@H](CCNC(=O)C2CCCCC2)O[C@@H]1CO)c1ccccn1	-2.22% (inactive)
COc1ccc(CCN2CC(C(=O)NCCc3ncccc3C)CCC2=O)cc1 (stereo not drawn)	6.79% (inactive)
CCCc1cc(CNC(=O)C2CCC(=O)N(CCc3cccc(F)c3)C2)on1 (stereo not drawn)	-26.1% (inactive)
Nc1ccc2oc(-c3ccccc3Cl)cc(=O)c2c1O	-5.16% (inactive)
Cc1ccc(OCCCCNC(C)c2ccccc2)c(C)c1 (stereo not drawn)	-5.1% (inactive)
COc1ccc(Cl)cc1-c1cc(C(=O)N[C@H](C)c2ccccc2)[nH]n1	-18.1% (inactive)
Cc1cc(O)c(C(C)C)cc1NC(=O)c1ccccc1Cl	-17.8% (inactive)
CC(C)c1ccccc1OCCCCN1CCCCC1	-30.4% (inactive)
